The list is not random: actives were taken first. Their share in the collection is about 5.7%.
PI4K2A inh – qHTS for small molecular inhibitors of PI4K2A | 420,000 compounds, 0.13% hits | AID 1346378, 2018 | Phosphatidylinositol 4-kinase type 2-alpha (Homo sapiens), Q9BTU6 | activity change, negative = inhibition, % at 76.9 µM | purified PI4K2A, ADP-Glo luminescence, 1 h; active compounds read low; in the data active means activity change below about -50%; inconclusive means mostly about -30% to -49%;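 further: -100% = wells without enzyme as full effect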
Target sequence (Q9BTU6 whole entry, looked up): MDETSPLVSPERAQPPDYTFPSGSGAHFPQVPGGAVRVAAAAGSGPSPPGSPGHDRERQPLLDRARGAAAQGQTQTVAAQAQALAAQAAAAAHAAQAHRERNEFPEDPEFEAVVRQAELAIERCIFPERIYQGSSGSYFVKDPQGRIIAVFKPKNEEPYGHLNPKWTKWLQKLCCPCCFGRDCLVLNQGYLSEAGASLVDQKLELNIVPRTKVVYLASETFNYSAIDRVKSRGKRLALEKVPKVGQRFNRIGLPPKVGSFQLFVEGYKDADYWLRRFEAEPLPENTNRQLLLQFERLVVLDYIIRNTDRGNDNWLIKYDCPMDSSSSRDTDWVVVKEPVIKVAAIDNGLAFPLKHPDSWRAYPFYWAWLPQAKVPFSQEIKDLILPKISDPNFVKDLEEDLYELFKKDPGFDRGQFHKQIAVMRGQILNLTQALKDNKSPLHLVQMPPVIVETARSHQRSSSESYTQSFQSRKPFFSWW
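PI4K2A activity was measured by ADP-Glo luminescence: enzyme (4 ug/mL stock) and phosphatidylinositol (1.2 mM stock) in Tris pH 7.5/MgCl2/EGTA/Triton X-100 buffer were reacted with ATP (300 microM stock) for one hour at ambient temperature.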
A549 tox-1 – Nrf2 qHTS screen for inhibitors: counterscreen for cytotoxicity. A549 ARE-Fluc cells, CellTiter-Fluor viability, 18-24 h. Potency, µM (series often up to 46 µM), for the others: at the top dose activity change, negative = cytotoxicity, most hits filed as inhibitors. 390,000 compounds, 0.16% hits. AID 504648, 2011; further: potency means the concentration at half of the fitted maximal effect
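A549 ARE_Fluc cells in 5% FBS OPTI-MEM were exposed to compounds in concentration-response for 18-24 h at 37 deg C. Viability was read by CellTiter-Fluor fluorescence (Ex 405/Em 525) after 30 min, before the luciferase read.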
Nrf2 inh – Nrf2 qHTS screen for inhibitors. A549 ARE-Fluc reporter, luciferase luminescence, 18-24 h. Potency, µM (titrated, usually from 46 µM), without a hit: at the top dose activity change, negative = inhibition, actives largely listed as inhibitors. 360,000 compounds, 2.1% hits. AID 504444, 2011; further: potency means the concentration at half of the fitted maximal effect; nearly all actives have a fitted effect of over 60% in size
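A549 ARE_Fluc cells (5000/well, 5% FBS OPTI-MEM) pre-incubated 2 h, then treated with compounds 18-24 h at 37C/5% CO2 in concentration-response. CellTiter-Fluor viability read first; BugLite luciferase luminescence after 15 min at room temperature gives Nrf2 activity.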
KB-3-1 tox – qHTS assay for MDR1-selective chemotherapeutics: Primary screen using the parental adenocarcinoma cell KB-3-1 | KB-3-1 viability, CellTiter-Glo ATP luminescence, 72 h | Potency, µM (top dose mostly 46.1 µM), most hits filed as cytotoxic | 400,000 compounds, 1.4% hits | AID 1347075, 2019; further: potency means the concentration at half of the fitted maximal effect; nearly all actives have a fitted effect of over 60% in size
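KB-3-1 parental drug-naive adenocarcinoma cells in DMEM/10% FBS, incubated 72 h at 37 C with pin-transferred compounds across a concentration series. Viability by CellTiter-Glo luminescence; concentration-response curves fitted after normalization.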
Giardia killer – Small Molecules that selectively kill Giardia lamblia: qHTS; activity change, % at 7.66 µM, hits read low; 340,000 compounds, 0.15% hits; Giardia lamblia trophozoite viability; in the data active means activity change below about -80%; inconclusive means between about -30% and that limit;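 further: parasites exposed to compound for two days anaerobically before the ATP read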
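ATP-content bioluminescence gauges trophozoite survival. Cells (100/well) receive compound and incubate anaerobically for 48 hrs at 37 deg C; detection reagent follows for 15-30 min at room temperature.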
KB-V1 MDR tox – qHTS assay for MDR1-selective chemotherapeutics: Primary screen using the drug-selected MDR subline cells KB-V1. KB-V1 MDR cells viability, CellTiter-Glo, 72 h. Potency, µM (top dose mostly 46.1 µM), usual class: cytotoxic. 400,000 compounds, 3.4% hits. AID 1347076, 2019; further: potency means the concentration at half of the fitted maximal effect; nearly all actives have a fitted effect of over 60% in size
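KB-V1 cells (P-gp-expressing MDR subline of KB-3-1) in phenol-red-free DMEM with 10% FBS were exposed to library compounds over a concentration series for 72 h at 37 degrees C. Viability read by CellTiter-Glo luminescence; concentration-effect curves fitted after normalization.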
FLuc enzyme inh – Nrf2 qHTS screen for inhibitors: Purified Fluc Biochemical Counterscreen for Hit Validation. shares compounds with Nrf2 inh. purified firefly luciferase, luminescence inhibition. Potency, µM (top dose mostly 57.5 µM), inactives show top-dose activity change, negative = inhibition, hits mostly inhibitors. 1,400 compounds, 4% hits. AID 720522, 2013; further: potency means the concentration at half of the fitted maximal effect; nearly all actives have a fitted effect of over 65% in size
A549 tox-2 – Nrf2 qHTS screen for inhibitors: A549 ARE-Fluc Cytotoxicity Counterscreen for Hit Validation; A549 ARE-Fluc cells, cytotoxicity counterscreen; shares compounds with Nrf2 inh; Potency, µM (titrated, usually from 46.1 µM), for the others: at the highest dose activity change, negative = cytotoxicity, actives largely listed as inhibitors; 1,400 compounds, 2% hits;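 further: potency means the concentration at half of the fitted maximal effect; cells exposed to compounds for 18 to 24 hours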
Nrf2 ARE inh – Nrf2 qHTS screen for inhibitors: Nrf2 A549 ARE-Fluc Confirmation Assay for Hit Validation | AID 720524, 2013 | A549 ARE-firefly luciferase reporter, luminescence | 1,400 compounds, 74% hits | Potency, µM (doses to about 46.1 µM), inactives show at the highest dose activity change, negative = inhibition, hits mostly inhibitors | shares compounds with Nrf2 inh; further: potency means the concentration at half of the fitted maximal effect; nearly all actives have a fitted effect of over 65% in size
Active calls of the source: *; i = inactive; ? = inconclusive; nt = no result shown; ! = not active in a repeat. Unless noted, the call rests on the fitted dose curve; in most records, active means well fitted curve in the direction sought with a large enough effect; inconclusive means small, poorly fitted or top-dose-only effect, or another doubt; inactive means no such curve, though single readings can be large; an effect the other way counts as inactive or inconclusive. Unless noted, on the % scale 0 is the no-effect control and ±100 the full control effect.

SMILES	PI4K2A inh	A549 tox-1	Nrf2 inh	KB-3-1 tox	Giardia killer	KB-V1 MDR tox	FLuc enzyme inh	A549 tox-2	Nrf2 ARE inh
CC(=O)Nc1sc2c(c1-c1nc3ccccc3s1)CCN(C(C)C)CC2	-4	nt	nt	nt	nt	nt	nt	nt	nt
O=C(O)CSc1cc(NS(=O)(=O)c2ccc(Br)cc2)c2ccccc2c1O	?	-16%	2.3µM*	i	-23	?	12µM*	-4%	-8%
COc1ccc(S[C@]2(C(=O)NCC(C)C)CC(=O)N[C@@H]2c2ccc(OC)cc2)cc1	2	nt	nt	nt	nt	nt	nt	nt	nt
CCOc1ccc(-c2nc(Cn3c(=O)cc(-c4ccccc4)c4c(C)nn(C)c43)c(C)o2)cc1	-6	9%	5.8µM*	nt	nt	nt	0%	-3%	14%
COC(=O)c1cc(-c2c(-c3cc(OC)c(OC)c(OC)c3)noc2C)cc([N+](=O)[O-])c1	4	6%	1%	?	-3	i	nt	nt	nt
Cn1c(SCC(=O)N/N=C/c2cc([N+](=O)[O-])ccc2O)nnc1-c1ccccc1	12	-3%	-26%	?	3	i	nt	nt	nt
CCOC(=O)CCCNC(=O)OC1CC2CC1[C@H]1CCCCN1[C@H]2C (some centres undefined)	-1	nt	nt	nt	nt	nt	nt	nt	nt
CCCNc1nc2c(c(=O)n(C)c(=O)n2C)n1Cc1cccc(C)c1	2	-9%	6.5µM*	?	-6	9.2µM*	0%	2%	10µM*
CC(=O)C1CCC2C3CCC4=CC(=O)CCC4(C)C3(F)C(O)CC12C (centres undefined)	2	-3%	0.92µM*	?	-9	5.2µM*	2%	-1%	2.1µM*
COC(=O)[C@]12C[C@H](CC(=O)NCC3CCCCC3)C(=O)N(Cc3cccc4ccccc34)C1=C[C@H](C1CCCC1)O[C@@H]2C	-2	nt	nt	nt	nt	nt	nt	nt	nt
COc1cc(C(=O)NNC(=O)c2ccc3c(c2)OCCO3)cc(OC)c1OC	-2	1%	4%	i	9	i	nt	nt	nt
N#Cc1cc(NC(=O)C(=O)O)c(Cl)c(NC(=O)C(=O)O)c1	-2	nt	nt	nt	nt	nt	nt	nt	nt
COc1ccc(CNC(=O)Cn2c(=O)cc(-c3ccccc3)c3c(C)nn(C)c32)cc1	-4	0%	-16%	i	nt	i	nt	nt	nt
CCC[n+]1c(/C=C/c2c(OC)cc(OC)cc2OC)ccc2ccccc21	nt	nt	nt	1.3µM*	nt	i	-2%	7.3µM*	2.3µM*
CC(=O)Nc1ccc(NC(=O)c2c(-c3ccccc3)noc2C)cn1	-5	-1%	7.3µM*	i	10	i	3%	-8%	9.2µM*
COc1ccc2cc3c(N)nn(C(=O)c4cccc(F)c4)c3nc2c1	0	4%	?	i	1	i	nt	nt	nt
CC1(C)CC(N2CCCC2)=CC(=[N+]2CCCC2)C1	-2	-15%	2.1µM*	18µM*	-12	i	0%	-13%	5.2µM*
CC(C)C1C(=O)N(Cc2cn(CC3CCCCC3)nn2)CCS(=O)(=O)N1Cc1ccc(-c2ccc(Cl)nc2)cc1 (centres undefined)	-1	nt	nt	?	nt	i	nt	nt	nt
COc1ccc(N(C)S(=O)(=O)c2cccc(C(=O)NCC(c3cccs3)N(C)C)c2)cc1 (centres undefined)	1	-8%	1%	i	2	i	nt	nt	nt
CCCNC(=O)c1ccc(C2SCC(=O)N2Cc2ccccc2)cc1 (centres undefined)	2	-4%	-6%	i	0	i	nt	nt	nt
C[C@H]1[C@@H](OC(=O)Nc2cccc(C(F)(F)F)c2)CC[C@@]23CCCN2C(=O)CCC[C@@H]13	2	nt	nt	nt	nt	nt	nt	nt	nt
Cc1ccc(OCC(=O)NNC(=O)C2CCN(c3ncnc4sc(C)c(C)c34)CC2)cc1	-3	-1%	-12%	i	17	i	nt	nt	nt
C[C@H]1C2CC(OC(=O)Nc3ccc(F)cc3)C(C2)[C@H]2CCCCN21 (some centres undefined)	-1	nt	nt	nt	nt	nt	nt	nt	nt
CCCCCCn1c(NCC)nc2c1c(=O)n(C)c(=O)n2C	-3	-17%	3.7µM*	?	13	?	1%	-7%	5.8µM*
O=C(Nc1ccc(S(=O)(=O)N2CCCCC2)cc1)c1ccc(CN2CCOCC2)cc1	-1	-4%	4.6µM*	7.3µM*	22	2.1µM*	-1%	2%	7.3µM*
SMILES	PI4K2A inh	A549 tox-1	Nrf2 inh	KB-3-1 tox	Giardia killer	KB-V1 MDR tox	FLuc enzyme inh	A549 tox-2	Nrf2 ARE inh
Cc1cc[n+](C(C)C(=O)c2ccc(-c3ccccc3)cc2)cc1 (centres undefined)	-3	-24%	8.2µM*	?	9	i	3%	-16%	9.2µM*
CCCCCCCCNS(=O)(=O)/C=C/c1ccc(OC)cc1CNC(=O)OC(C)(C)C	-1	nt	nt	nt	nt	nt	nt	nt	nt
Cc1nc(N2CCCCC2)sc1C(=O)c1cccc([N+](=O)[O-])c1	4	-14%	2.9µM*	i	-19	?	-28%	0%	-20%
O=C1C2C3CCCC3=C3CCCC3C2C(=O)N1c1ccccc1Cl (centres undefined)	nt	-5%	-9%	nt	17	nt	nt	nt	nt
C[C@]12C=CC(=O)C=C1CC[C@H]1[C@@H]3C[C@@H](O)[C@](O)(C(=O)CO)[C@@]3(C)C[C@H](O)[C@@]12F	3	-15%	0.41µM*	i	-1	i	-1%	-5%	0.092µM*
CCN(CC)c1ccc(Nc2nc(N3CCOCC3)c3ccccc3n2)cc1	-12	?	6.5µM*	8.2µM*	4	2.6µM*	?	-11%	12µM*
CCN(CC)S(=O)(=O)c1cc(NC(=O)Cc2ccc(S(=O)(=O)N3CCOCC3)s2)ccc1Cl	-3	?	1.3µM*	?	-17	i	-12%	-24%	6.5µM*
COc1cc2c(NC3CCN(C)CC3)nc(N3CCCN(C)CC3)nc2cc1OCCOCCN1CCCC1	nt	nt	nt	i	nt	i	nt	nt	nt

Screening results from PubChem.
